{"source": "PubChem BioAssay (NCATS)", "note": "Results filed as inconclusive are left out. Entries that show only a call come without a potency. Calls of active or inactive are those of the source. Calls come from the whole dose curve; as a rule, active = well fitted cell-killing curve with a large enough effect; inconclusive = small, poorly fitted or top-dose-only effect, or effect the other way; inactive = flat fitted curve, though single readings scatter. Potency is the fitted concentration of half-maximal effect.", "data": [{"system": "Tov112D", "assay": "Primary qHTS to identify gynecologic anti-cancer compounds using libraries of approved drugs and bioactive compounds (AID 1345084); note: nearly all actives have a fitted effect of over 55% in size", "settings": "Gynecologic cancer cell panel viability, ATPlite luminescence, 48 h; series mostly up to 57.5 µM", "summary_of_the_method": "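Five-concentration response, 48 h; readout is ATP-driven luciferase luminescence.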", "values": [{"smiles": "O=[N+]([O-])c1ccc(-[n+]2nc(-c3ccccc3)nn2-c2ccc(I)cc2)cc1", "Potency": "inactive"}, {"smiles": "COc1ccccc1NC(=O)Nc1ccc2ccccc2c1", "Potency": "inactive"}, {"smiles": "C=C(C)C(=O)OC1[C@@H]2C(=C)C(=O)O[C@@H]2C[C@@H](C)[C@@H]2C=CC(=O)[C@@]12C", "note": "(stereo partly specified)", "Potency": "inactive"}, {"smiles": "CCC(C)n1cc(C)c2c(C(=O)NCc3c(C)cc(C)[nH]c3=O)cc(-c3ccc(N4CCNCC4)nc3)cc21", "note": "(stereo unspecified)", "Potency": "inactive"}, {"smiles": "CC(C)[C@@H](C)/C=C/[C@@H](C)[C@H]1CC[C@H]2C3=CC=C4C[C@@H](O)CC[C@]4(C)C3=CC[C@]12C", "Potency": "inactive"}, {"smiles": "Cn1c(NC[C@@H](N)Cc2ccccc2)nc(-c2ccncc2)c(-c2ccc3ccccc3c2)c1=O", "Potency": "inactive"}, {"smiles": "CC1(C)CC[C@]2(C(=O)OC3OC(CO)C(O)C(O)C3O)CC[C@]3(C)C(=CCC4[C@@]5(C)CC[C@H](OC6OC(C(=O)O)C(O)C(O)C6O)C(CO)(CO)C5CC[C@]43C)[C@@H]2C1", "note": "(stereo partly specified)", "activity change, negative = cytotoxicity": "-7.53% [at 11.6 µM] (inactive)"}, {"smiles": "Nc1ncnc2c1ncn2[C@@H]1O[C@H](CO)C[C@H]1O", "Potency": "inactive"}, {"smiles": "COc1ccc(C(=O)N(CCC(C)C)Cc2nc(C)c(C)n2Cc2ccccc2C)c(OC)c1", "Potency": "inactive"}, {"smiles": "O=C(Nc1ccc(F)cc1)N1CCc2ccccc2C1c1ccc(C(F)(F)F)cc1", "note": "(stereo unspecified)", "Potency": "inactive"}, {"smiles": "Cc1ccc(C(=O)N2CCN(c3ccc([N+](=O)[O-])cc3)CC2)cc1Cl", "Potency": "inactive"}, {"smiles": "CN(C)C(=O)c1cc2cnc(Nc3ccc(N4CCNCC4)cn3)nc2n1C1CCCC1", "Potency": "inactive"}, {"smiles": "C=C1/C(=C/C=C2\\CCC[C@]3(C)[C@@H]([C@H](C)/C=C/C(=O)C4CC4)CC[C@@H]23)C[C@@H](O)C[C@@H]1O", "Potency": "inactive"}, {"smiles": "CC(C)(C)c1ccc(-c2nc3ccccc3[nH]2)cc1", "Potency": "3.98 µM (active)"}, {"smiles": "COc1cc(O)c(C(=O)CCc2ccc(O)cc2)c(O[C@@H]2O[C@H](CO)[C@@H](O)[C@H](O)[C@H]2O)c1", "Potency": "inactive"}, {"smiles": "Cc1ccc(C2(COC(=O)C(C)C)CO2)c(OC(=O)C(C)C)c1", "note": "(stereo unspecified)", "Potency": "inactive"}, {"smiles": "CC1(C)CC23[C@@H]4CC(=O)[C@@H]2COC(=O)[C@@H]3CC[C@H]41", "Potency": "inactive"}, {"smiles": "COc1cc2ncnc(Oc3cccc(NC(=O)Nc4cc(C(C)(C)C(F)(F)F)on4)c3)c2cc1OC", "Potency": "inactive"}, {"smiles": "CN(CCCNC(=O)c1ccc2nc3c(c(Cl)c2c1)CCCC3)Cc1ccccc1", "Potency": "inactive"}, {"smiles": "OCC(Cc1ccccc1)Nc1nc(Oc2ccc3c(c2)CCC3)nc2c1ncn2Cc1ccc(-c2ccccc2)cc1", "note": "(stereo unspecified)", "Potency": "inactive"}, {"smiles": "O=C(NC(NC(=S)Nc1ccc(F)c([N+](=O)[O-])c1)C(Cl)(Cl)Cl)C(c1ccccc1)c1ccccc1", "note": "(stereo unspecified)", "Potency": "inactive"}, {"smiles": "Cc1[nH]c(/C=C2\\C(=O)Nc3ccc(F)cc32)c(C)c1C(=O)NC[C@H](O)CN1CCOCC1", "Potency": "inactive"}, {"smiles": "CC1CCC2C(=CCC(O)C2(C)C)C1(C)Cc1c(O)cc(CO)c(C=O)c1O", "note": "(stereo unspecified)", "Potency": "inactive"}, {"smiles": "CCCCn1c(-c2ccccc2)nc(-c2ccccc2)c1CN(Cc1ccc2c(c1)OCO2)Cc1ccc2c(c1)OCO2", "Potency": "inactive"}, {"smiles": "COc1ccc(CNC(=O)Nc2ncc([N+](=O)[O-])s2)cc1", "Potency": "inactive"}, {"smiles": "O=C(NCc1ccc(Oc2ccccc2)cc1)c1nc(-c2cc(Br)c(O)c(Br)c2)no1", "Potency": "inactive"}]}]}
